Test results from PubChem BioAssay (NCATS).
Inconclusive results are not listed. Calls of active or inactive are those of the source. Calls come from the whole dose curve; as a rule, active = well fitted curve in the direction sought with a large enough effect; inconclusive = small, poorly fitted or top-dose-only effect, or another doubt; inactive = no such curve, though single readings can be large; an effect the other way counts as inactive or inconclusive.

Tests used:
[1] = tested on: Zika virus NS2B-NS3 protease (linked construct); assay: Confirmatory screen NINDS AMC qHTS for Zika virus inhibitors (AID 1347152); note: potency is the fitted concentration of half-maximal effect; nearly all actives have a fitted effect of over 70% in size
Outline: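 Purified NS2B-NS3 protease with NS2B hydrophilic domain linked to NS3 protease domain by flexible linker, 1 nM final in 10 mM Tris-HCl pH 8.0, 0.01% Tween 20. Compounds preincubated 15 min, room temperature; Bz-Nle-KRR-AMC 10 microM (Km 18.3 µM); 15-min fluorescence change, 4-parameter Hill fit.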

[2] = tested on: Zika virus NS2B-NS3 protease (unlinked complex); assay: Confirmatory screen GU AMC qHTS for Zika virus inhibitors (AID 1347153);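 note: enzyme at 25 nM with substrate at 10 µM below its Km of 18.3 µM; potency is the fitted concentration of half-maximal effect; nearly all actives have a fitted effect of over 70% in size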
Outline: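 Noncovalent NS2B hydrophilic domain/NS3 protease complex (25 nM) in 10 mM Tris-HCl pH 8.0, 0.01% Tween 20 was preincubated 15 min at room temperature with compounds. Then 10 µM AMC substrate (Km 18.3 µM) was added; fluorescence was read over 15 min and fitted to a 4-parameter Hill equation.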

[3] = qHTS of pediatric cancer cell lines to identify multiple opportunities for drug repurposing: Confirmatory screen for Rh18 cells (AID 1347125); note: nearly all actives have a fitted effect of over 55% in size; note: potency is the fitted concentration of half-maximal effect
Outline: (§1)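 Viability after 48 h compound treatment at 37C, 500-1,000 cells/well, read as ATP luminescence with CellTiter-Glo. Primary screens used 11-point (MIPE, 0.78 nM-46 µM) or 8-point (NPC, 0.59 nM-46 µM) final concentrations; follow-up screens used 11-point dilutions.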

[4] = qHTS of pediatric cancer cell lines to identify multiple opportunities for drug repurposing: Confirmatory screen for SK-N-SH cells (AID 1347129);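 note: potency is the fitted concentration of half-maximal effect; cells exposed to compound for 48 h before viability read; nearly all actives have a fitted effect of over 60% in size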
Outline: as §1

[5] = qHTS of pediatric cancer cell lines to identify multiple opportunities for drug repurposing: Confirmatory screen for Saos-2 cells (AID 1347127); note: nearly all actives have a fitted effect of over 60% in size; note: potency is the fitted concentration of half-maximal effect
Outline: as §1

Furin (Homo sapiens) = Furin (Homo sapiens) (UniProt P09958); assay: Furin counterscreen qHTS for Zika virus inhibitors (AID 1347149); note: nearly all actives have a fitted effect of over 70% in size; note: potency is the fitted concentration of half-maximal effect
Outline: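 Fluorogenic cleavage of BOC-RVRR-AMC (2 microM final, Km ~15 µM) was monitored (ex 340, em 450 nm) at 37C after 15 min RT preincubation of 5 nM furin with compounds in HEPES pH 7.0 buffer with CaCl2 and Triton X-100. Percent inhibition was fitted to a 4-parameter Hill curve.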

[6] = qHTS of pediatric cancer cell lines to identify multiple opportunities for drug repurposing: Confirmatory screen for Rh30 cells (AID 1347126); note: nearly all actives have a fitted effect of over 55% in size
Outline: as §1

[7] = qHTS of pediatric cancer cell lines to identify multiple opportunities for drug repurposing: Confirmatory screen for OHS-50 cells (AID 1347128);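 note: compound exposure lasted 48 h at 37 degrees C; nearly all actives have a fitted effect of over 55% in size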; note: potency is the fitted concentration of half-maximal effect
Outline: as §1

Sequence of Furin (Homo sapiens) (P09958 whole entry, looked up): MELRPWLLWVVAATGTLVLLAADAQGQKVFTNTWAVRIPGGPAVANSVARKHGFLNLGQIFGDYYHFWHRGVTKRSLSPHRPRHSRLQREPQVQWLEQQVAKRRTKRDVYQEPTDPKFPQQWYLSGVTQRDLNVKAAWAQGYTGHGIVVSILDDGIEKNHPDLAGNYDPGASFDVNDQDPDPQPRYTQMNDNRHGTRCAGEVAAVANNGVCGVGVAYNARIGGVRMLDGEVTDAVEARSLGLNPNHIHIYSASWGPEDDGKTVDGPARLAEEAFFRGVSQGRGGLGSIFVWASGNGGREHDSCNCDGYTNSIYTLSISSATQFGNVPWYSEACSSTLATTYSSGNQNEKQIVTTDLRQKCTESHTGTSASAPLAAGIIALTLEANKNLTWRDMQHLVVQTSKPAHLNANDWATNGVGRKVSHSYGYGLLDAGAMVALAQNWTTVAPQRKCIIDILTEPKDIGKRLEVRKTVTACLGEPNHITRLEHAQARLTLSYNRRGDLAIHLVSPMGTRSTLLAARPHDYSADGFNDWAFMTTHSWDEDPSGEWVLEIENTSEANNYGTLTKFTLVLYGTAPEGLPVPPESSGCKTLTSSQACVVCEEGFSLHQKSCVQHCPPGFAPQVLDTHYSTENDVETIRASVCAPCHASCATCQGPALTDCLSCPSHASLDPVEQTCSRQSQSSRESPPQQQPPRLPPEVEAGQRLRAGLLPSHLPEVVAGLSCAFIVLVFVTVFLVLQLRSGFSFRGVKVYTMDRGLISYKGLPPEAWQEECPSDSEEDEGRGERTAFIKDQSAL

## CC(C)c1cc(C(C)C)c(CC(=O)NS(=O)(=O)Oc2c(C(C)C)cccc2C(C)C)c(C(C)C)c1
[1]
  Potency: 7.84 µM (active)
[2]
  Potency: 11.1 µM (active)

## C=CC(=O)Nc1cccc(Nc2nc(NC3CCC(N(C)C)CC3)nc3c2ncn3C(C)C)c1 (centres undefined)
[3]
  Potency: 0.657 µM (active)
[4]
  Potency: 2.96 µM (active)

## CN[C@@H]1C[C@H]2O[C@@](C)([C@H]1OC)n1c3ccccc3c3c4c(c5c6ccccc6n2c5c31)C(=O)N[C@H]4O
[3]
  Potency: 1.47 µM (active)
[5]
  Potency: 0.585 µM (active)
Furin (Homo sapiens)
  Potency: inactive
[1]
  Potency: 19.2 µM (active)

## COc1cc2ncnc(Nc3cccc(Br)c3)c2cc1OC
[5]
  Potency: inactive
[4]
  Potency: 20.9 µM (active)

## c1cc(N[C@@H]2CCNC2)nc(-c2cnc3ccc(-c4cn[nH]c4)cn23)c1
Furin (Homo sapiens)
  Potency: 24.1 µM (active)
[1]
  Potency: 24.1 µM (active)

## O=C(O)c1ccc(Nc2ncc3c(n2)-c2ccc(Cl)cc2C(c2c(F)cccc2F)=NC3)cc1
[6]
  Potency: inactive
[7]
  Potency: inactive

## CN(CC(=O)N(Cc1ccc(C2CCCCC2)cc1)c1ccc(C(=O)O)c(O)c1)S(=O)(=O)c1c(F)c(F)c(F)c(F)c1F
[6]
  Potency: inactive

## O=C(NCc1ccccc1)[C@H](Cc1ccccc1)NC(=O)[C@@H]1O[C@@H]1C(=O)NCCc1ccc(O)cc1
[3]
  Potency: inactive
[7]
  Potency: inactive

## O=C(Nc1cc2cc[nH]c2cn1)c1ccccc1
[3]
  Potency: 8.27 µM (active)
[4]
  Potency: 10.5 µM (active)

## COc1cc2c(cc1OC)[C@@H]1C(=O)c3ccc4c(c3O[C@@H]1CO2)C=CC(C)(C)O4
[5]
  Potency: 3.69 µM (active)
[7]
  Potency: inactive

## O=C(C=Cc1ccc(CN(CCO)CCc2c[nH]c3ccccc23)cc1)NO
[3]
  Potency: 0.233 µM (active)
[4]
  Potency: 0.118 µM (active)

## COc1cc(O)c2c(c1)C1OC1C[C@H](O)[C@H](O)C(=O)C=CC[C@H](C)OC2=O (some centres undefined)
[3]
  Potency: 18.5 µM (active)
[4]
  Potency: 4.69 µM (active)

## C[C@H]1[C@@H](OC(=O)CCC(=O)O)O[C@@H]2O[C@@]3(C)CC[C@@H]4[C@H](C)CC[C@@H]1[C@@]24OO3
[7]
  Potency: 3.29 µM (active)

## C=CCNC1=C2C[C@@H](C)C[C@H](OC)[C@@H](O)[C@@H](C)C=C(C)[C@H](OC(N)=O)[C@@H](OC)C=CC=C(C)C(=O)NC(=CC1=O)C2=O
[3]
  Potency: 0.585 µM (active)
[7]
  Potency: 11.7 µM (active)
[4]
  Potency: 1.87 µM (active)
